Test results taken from PubChem BioAssay AID1159580 (chemical genetic matrix, 2015).
Screen size: about 5,500 compounds; about 2,000 (36%) were called active. Not shown: some 18% with an inconclusive outcome. No stated cut-off is given here; in the data, active means normalized growth mostly below about 0.91 (no sharp cut-off); inconclusive means no clear call, values can overlap the other calls; inactive means mostly above about 0.92. The list shows a part of the results.

Assay: chemical genetic growth profiling, strain panel (AID 1159580);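 further: tested at 20 µM; growth read once vehicle control cultures reached saturation at 30 °C; 1 = growth at the plate median or of vehicle wells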
Conditions: growth OD

Measured: normalized growth

CCC1OC(=O)[C@H](C)C(=O)[C@H](C)[C@@H](OC2O[C@H](C)C[C@H](N(C)C)[C@H]2O)[C@](C)(OC)C2(CCCn3cnc(-c4cccnc4)c3)C[C@@H](C)C(=O)[C@H](C)[C@H]3N(C2)C(=O)O[C@]13C (some centres undefined)
inactive: S. cerevisiae deletion strains, locus YJR043C, strain POL32, stronger effect = lower value 0.994 | S. cerevisiae deletion strains, locus YJR075W, strain HOC1, stronger effect = lower value 0.99 | S. cerevisiae deletion strains, locus YKL009W, strain mrt4, stronger effect = lower value 1.01 | S. cerevisiae deletion strains, locus YKL068W, stronger effect = lower value 1.01 | S. cerevisiae deletion strains, locus YKL085W, strain MDH1 (second series), stronger effect = lower value 0.998 | S. cerevisiae deletion strains, locus YKL085W, strain MDH1, stronger effect = lower value 0.998 | S. cerevisiae deletion strains, locus YKL160W, strain elf1, stronger effect = lower value 0.994 | S. cerevisiae deletion strains, locus YKL190W, strain CNB1, stronger effect = lower value 1 | S. cerevisiae deletion strains, locus YKR001C, strain vps1, stronger effect = lower value 0.997 | S. cerevisiae deletion strains, locus YKR026C, strain gcn3, stronger effect = lower value 0.989 | S. cerevisiae deletion strains, locus YKR091W, strain srl3, stronger effect = lower value 0.985 | S. cerevisiae deletion strains, locus YLL001W, strain dnm1, stronger effect = lower value 0.984 | S. cerevisiae deletion strains, locus YLL026W, stronger effect = lower value 0.988 | S. cerevisiae deletion strains, locus YLL041C, strain sdh2, stronger effect = lower value 0.977 | S. cerevisiae deletion strains, locus YLR027C, strain aat2, stronger effect = lower value 0.99 | S. cerevisiae deletion strains, locus YLR039C, strain RIC1, stronger effect = lower value 1.02 | S. cerevisiae deletion strains, locus YLR058C, strain SHM2, stronger effect = lower value 1 | S. cerevisiae deletion strains, locus YLR102C, strain apc9, stronger effect = lower value 0.997 | S. cerevisiae deletion strains, locus YLR221C, strain rsa3, stronger effect = lower value 0.973 | S. cerevisiae deletion strains, locus YLR258W, strain gsy2, stronger effect = lower value 0.983 | S. cerevisiae deletion strains, locus YLR262C, strain YPT6 (second series), stronger effect = lower value 0.978 | S. cerevisiae deletion strains, locus YLR262C, strain YPT6, stronger effect = lower value 1.04 | S. cerevisiae deletion strains, locus YLR268W, strain sec22, stronger effect = lower value 0.98 | S. cerevisiae deletion strains, locus YLR320W, strain mms22, stronger effect = lower value 0.975 | S. cerevisiae deletion strains, locus YLR330W, strain CHS5, stronger effect = lower value 1 | S. cerevisiae deletion strains, locus YLR342W, strain FKS1 (second series), stronger effect = lower value 0.999 | S. cerevisiae deletion strains, locus YLR342W, strain FKS1, stronger effect = lower value 1.01 | S. cerevisiae deletion strains, locus YLR357W, strain rsc2, stronger effect = lower value 0.935 | S. cerevisiae deletion strains, locus YLR370C, strain arc18, stronger effect = lower value 0.985 | S. cerevisiae deletion strains, locus YLR371W, strain rom2, stronger effect = lower value 1.01 | S. cerevisiae deletion strains, locus YLR384C, strain iki3, stronger effect = lower value 0.995 | S. cerevisiae deletion strains, locus YLR418C, strain cdc73, stronger effect = lower value 0.979 | S. cerevisiae deletion strains, locus YML016C, strain PPZ1, stronger effect = lower value 1.01 | S. cerevisiae deletion strains, locus YML032C, strain rad52, stronger effect = lower value 1.01 | S. cerevisiae deletion strains, locus YML120C, strain ndi1, stronger effect = lower value 0.966 | S. cerevisiae deletion strains, locus YML124C, strain tub3, stronger effect = lower value 1.01 | S. cerevisiae deletion strains, locus YMR058W, strain fet3, stronger effect = lower value 0.974 | S. cerevisiae deletion strains, locus YMR078C, strain ctf18, stronger effect = lower value 1.01 | S. cerevisiae deletion strains, locus YMR125W, strain sto1, stronger effect = lower value 1.01 | S. cerevisiae deletion strains, locus YMR129W, stronger effect = lower value 0.974 | S. cerevisiae deletion strains, locus YMR205C, strain PFK2, stronger effect = lower value 0.996 | S. cerevisiae deletion strains, locus YMR223W, strain ubp8, stronger effect = lower value 1 | S. cerevisiae deletion strains, locus YMR231W, strain pep5, stronger effect = lower value 0.98 | S. cerevisiae deletion strains, locus YMR263W, strain SAP30, stronger effect = lower value 1 | S. cerevisiae deletion strains, locus YMR307W, strain GAS1, stronger effect = lower value 0.93 | S. cerevisiae deletion strains, locus YNL067W, strain RPL9B, stronger effect = lower value 1.01 | S. cerevisiae deletion strains, locus YNL071W, strain lat1, stronger effect = lower value 0.99 | S. cerevisiae deletion strains, locus YNL128W, strain TEP1, stronger effect = lower value 1.01 | S. cerevisiae deletion strains, locus YNL153C, strain GIM3, stronger effect = lower value 1.01 | S. cerevisiae deletion strains, locus YNL209W, strain ssb2, stronger effect = lower value 0.986 | S. cerevisiae deletion strains, locus YNL233W, strain BNI4, stronger effect = lower value 1.01 | S. cerevisiae deletion strains, locus YNL248C, strain rpa49, stronger effect = lower value 0.946 | S. cerevisiae deletion strains, locus YNL250W, strain rad50, stronger effect = lower value 0.992 | S. cerevisiae deletion strains, locus YNL271C, strain bni1, stronger effect = lower value 0.997 | S. cerevisiae deletion strains, locus YNL298W, strain CLA4, stronger effect = lower value 0.995 | S. cerevisiae deletion strains, locus YNL307C, strain MCK1, stronger effect = lower value 1.01 | S. cerevisiae deletion strains, locus YNL322C, strain KRE1 (second series), stronger effect = lower value 0.968 | S. cerevisiae deletion strains, locus YNL322C, strain KRE1, stronger effect = lower value 1 | S. cerevisiae deletion strains, locus YNR049C, strain mso1, stronger effect = lower value 0.958 | S. cerevisiae deletion strains, locus YNR052C, strain pop2, stronger effect = lower value 1.01 | S. cerevisiae deletion strains, locus YOL006C, strain TOP1, stronger effect = lower value 1 | S. cerevisiae deletion strains, locus YOL012C, strain htz1 1.16 | S. cerevisiae deletion strains, locus YOL147C, strain pex11, stronger effect = lower value 1 | S. cerevisiae deletion strains, locus YOR001W, strain rrp6, stronger effect = lower value 1 | S. cerevisiae deletion strains, locus YOR061W, strain CKA2, stronger effect = lower value 1.01 | S. cerevisiae deletion strains, locus YOR069W, strain VPS5, stronger effect = lower value 1.01 | S. cerevisiae deletion strains, locus YOR070C, strain gyp1, stronger effect = lower value 0.984 | S. cerevisiae deletion strains, locus YOR080W, strain dia2, stronger effect = lower value 0.968 | S. cerevisiae deletion strains, locus YOR083W, strain WHI5, stronger effect = lower value 1.01 | S. cerevisiae deletion strains, locus YOR106W, strain vam3, stronger effect = lower value 0.994 | S. cerevisiae deletion strains, locus YOR136W, strain idh2, stronger effect = lower value 1.01 | S. cerevisiae deletion strains, locus YOR144C, strain elg1, stronger effect = lower value 1 | S. cerevisiae deletion strains, locus YOR184W, strain ser1, stronger effect = lower value 0.996 | S. cerevisiae deletion strains, locus YOR265W, strain rbl2, stronger effect = lower value 0.996 | S. cerevisiae deletion strains, locus YOR270C, strain vph1, stronger effect = lower value 0.963 | S. cerevisiae deletion strains, locus YOR290C, strain snf2, stronger effect = lower value 0.963 | S. cerevisiae deletion strains, locus YOR316C, strain cot1, stronger effect = lower value 0.998 | S. cerevisiae deletion strains, locus YPL051W, strain arl3, stronger effect = lower value 1 | S. cerevisiae deletion strains, locus YPL055C, strain LGE1, stronger effect = lower value 1.02 | S. cerevisiae deletion strains, locus YPL078C, strain atp4, stronger effect = lower value 0.984 | S. cerevisiae deletion strains, locus YPL106C, strain sse1, stronger effect = lower value 0.943 | S. cerevisiae deletion strains, locus YPL240C, strain hsp82, stronger effect = lower value 0.986 | S. cerevisiae deletion strains, locus YPL241C, strain CIN2, stronger effect = lower value 1 | S. cerevisiae deletion strains, locus YPR119W, strain clb2, stronger effect = lower value 1 | S. cerevisiae deletion strains, locus YPR141C, strain kar3, stronger effect = lower value 1 | S. cerevisiae deletion strains, locus YPR163C, strain tif3, stronger effect = lower value 1.01 | S. cerevisiae deletion strains, locus YPR167C, strain met16, stronger effect = lower value 1 | S. cerevisiae deletion strains, strain wtn01, stronger effect = lower value 0.977 | S. cerevisiae strains, strain wild type, stronger effect = lower value 0.999
